Results: PubChem BioAssay AID1159580 (chemical genetic matrix, 2015)
Values joined by “and” are separate entries in the source; they are usually repeats but may differ in a detail not shown here. Identical values can stand only once. Out of some 5,500 compounds screened, about 2,000 (36%) were called active. Another 18% or so got no clear call; they are omitted. No stated cut-off is given here; in the data, active means normalized growth mostly below about 0.91 (no sharp cut-off); inconclusive means no clear call, values can overlap the other calls; inactive means mostly above about 0.92. The list shows a part of the results.

Assay: chemical genetic growth profiling, strain panel (AID 1159580);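 further: tested at 20 µM; growth read once vehicle control cultures reached saturation at 30 °C; 1 = growth at the plate median or of vehicle wells; lower values mean less growth of the strain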
Conditions: S. cerevisiae deletion strains, growth OD
[1] = locus YAL013W, strain DEP1, active compounds read low
[2] = locus YAL040C, strain CLN3, active compounds read low
[3] = locus YCL061C, strain MRC1 (second series), active compounds read low
[4] = locus YDR363W, strain ESC2, active compounds read low
[5] = locus YER002W, strain NOP16, active compounds read low
[6] = locus YGR229C, strain SMI1, active compounds read low
[7] = locus YMR307W, strain GAS1, active compounds read low
[8] = locus YNL175C, strain NOP13, active compounds read low
[9] = locus YNL197C, strain WHI3, active compounds read low
[10] = locus YNL224C, strain SQS1, active compounds read low
[11] = locus YNL322C, strain KRE1, active compounds read low
[12] = locus YOR083W, strain WHI5 (second series), active compounds read low

Measured: normalized growth

O=C(O)CC[C@@H](NC(=O)c1ccccc1C(=O)O)C(=O)O
inactive: [1] 1.02 | [2] 0.995 | [3] 1.01 | [4] 1.01 | [5] 1.03 | [6] 1.03 | locus YJR075W, strain HOC1, active compounds read low 1.01 | [7] 1 | [8] 1 | [9] 1.01 | [10] 1.01 | [11] 1 | [12] 1.02 | locus YPL241C, strain CIN2, active compounds read low 1.01

NCCCCN=C(N)N
inactive: [1] 1 | locus YAL021C, strain ccr4, active compounds read low 1.02 | locus YAL026C, strain drs2, active compounds read low 1.03 | locus YAL030W, strain snc1, active compounds read low 1.03 | [2] 1 | locus YBL061C, strain skt5, active compounds read low 1.01 | locus YBR009C, strain hhf1, active compounds read low 1.02 | locus YBR021W, strain FUR4, active compounds read low 0.983 | locus YBR023C, strain chs3, active compounds read low 1.03 | locus YBR171W, strain sec66, active compounds read low 1.03 | locus YBR229C, strain ROT2, active compounds read low 0.996 | locus YBR231C, strain swc5, active compounds read low 1.01 | locus YBR279W, strain paf1, active compounds read low 1.01 | locus YCL011C, strain gbp2, active compounds read low 1.03 | locus YCL016C, strain dcc1, active compounds read low 1.01 | locus YCL029C, strain bik1, active compounds read low 0.979 | [3] 1.01 | locus YCL069W, strain vba3, active compounds read low 1.02 | locus YCR088W, strain abp1, active compounds read low 1.04 | locus YDL005C, strain med2, active compounds read low 1.04 | locus YDL035C, strain GPR1, active compounds read low 1.02 | locus YDL040C, strain nat1, active compounds read low 1.02 | locus YDL074C, strain BRE1, active compounds read low 0.992 | locus YDL101C, strain DUN1, active compounds read low 0.998 | locus YDL134C, strain PPH21, active compounds read low 1.04 | locus YDL185W, strain tfp1, active compounds read low 0.976 | locus YDL192W, strain arf1, active compounds read low 0.986 | locus YDR001C, strain nth1, active compounds read low 1.01 | locus YDR069C, strain doa4, active compounds read low 1.02 | locus YDR101C, strain arx1, active compounds read low 0.968 | locus YDR137W, strain rgp1, active compounds read low 1.04 | locus YDR150W, strain NUM1, active compounds read low 1 | locus YDR159W, strain sac3, active compounds read low 1 | locus YDR162C, strain NBP2, active compounds read low 1.01 | locus YDR195W, strain ref2 1.04 | locus YDR297W, strain sur2, active compounds read low 1.02 | locus YDR318W, strain mcm21, active compounds read low 1 | locus YDR334W, strain swr1, active compounds read low 1.02 | locus YDR335W, strain msn5, active compounds read low 1.03 | [4] 0.994 | locus YDR388W, active compounds read low 0.976 | locus YDR392W, strain spt3, active compounds read low 0.992 | locus YDR502C, strain sam2, active compounds read low 0.987 | locus YEL003W, strain gim4, active compounds read low 1.02 | locus YEL037C, strain rad23, active compounds read low 1.02 | locus YEL061C, strain CIN8 (second series), active compounds read low 1.03 | locus YEL061C, strain CIN8, active compounds read low 1 | [5] 1.03 | locus YER015W, strain faa2, active compounds read low 1.03 | locus YER016W, strain bim1, active compounds read low 1.01 | locus YER110C, active compounds read low 0.977 | locus YER111C, strain swi4, active compounds read low 1.03 | locus YER155C, strain BEM2 (second series), active compounds read low 1.02 | locus YER155C, strain BEM2, active compounds read low 0.981 | locus YER167W, strain BCK2, active compounds read low 0.999 | locus YFR010W, strain ubp6, active compounds read low 1.04 | locus YGL078C, strain dbp3, active compounds read low 0.981 | locus YGL086W, strain mad1, active compounds read low 0.963 | locus YGL167C, strain pmr1, active compounds read low 1.02 | locus YGL173C, strain kem1, active compounds read low 1.02 | locus YGL227W, strain vid30, active compounds read low 1.02 | locus YGL240W, strain doc1, active compounds read low 1.02 | locus YGL248W, strain PDE1, active compounds read low 1 | locus YGL253W, strain hxk2, active compounds read low 1.02 | locus YGR078C, strain PAC10, active compounds read low 1 | locus YGR135W, strain pre9, active compounds read low 1 | [6] 1.01 | locus YGR252W, strain gcn5, active compounds read low 1.09 | locus YHR013C, strain ard1, active compounds read low 1.12 | locus YHR027C, strain rpn1, active compounds read low 1.02 | locus YHR030C, strain SLT2, active compounds read low 0.993 and 1.01 | locus YHR079C, strain IRE1 (second series), active compounds read low 0.987 | locus YHR079C, strain IRE1, active compounds read low 1.01 | locus YHR094C, strain hxt1, active compounds read low 0.974 | locus YHR142W, strain chs7, active compounds read low 1.05 | locus YHR200W, strain rpn10, active compounds read low 0.987 | locus YIL066C, strain RNR3, active compounds read low 0.994 | locus YIL073C, strain SPO22, active compounds read low 1.03 | locus YIL125W, strain kgd1, active compounds read low 0.974 | locus YIR030C, strain dcg1, active compounds read low 0.988 | locus YJL092W, strain hpr5, active compounds read low 1.02 | locus YJL095W, strain BCK1 (second series), active compounds read low 1.03 | locus YJL095W, strain BCK1, active compounds read low 1.02 and 0.995 | locus YJL115W, strain asf1, active compounds read low 1.03 | locus YJL129C, strain trk1, active compounds read low 1.06 | locus YJL134W, strain LCB3, active compounds read low 0.998 | locus YJL154C, strain vps35, active compounds read low 1.02 | locus YJL164C, strain tpk1, active compounds read low 1.02 | locus YJL166W, strain qcr8, active compounds read low 1.02 | locus YJL168C, strain set2, active compounds read low 0.981 | locus YJL187C, strain SWE1 (second series), active compounds read low 0.997 | locus YJL187C, strain SWE1, active compounds read low 1.02 | locus YJR043C, strain POL32, active compounds read low 0.993 | locus YJR066W, strain TOR1, active compounds read low 0.973 | locus YKL009W, strain mrt4, active compounds read low 1 | locus YKL068W, active compounds read low 0.994 | locus YKL085W, strain MDH1 (second series), active compounds read low 0.993 | locus YKL085W, strain MDH1, active compounds read low 0.993 | locus YKL160W, strain elf1, active compounds read low 1.02 | locus YKL190W, strain CNB1, active compounds read low 1.01 | locus YKR001C, strain vps1, active compounds read low 0.963 | locus YKR026C, strain gcn3, active compounds read low 1.02 | locus YKR091W, strain srl3, active compounds read low 1.02 | locus YLL001W, strain dnm1, active compounds read low 1.01 | locus YLL026W, active compounds read low 1.02 | locus YLL041C, strain sdh2, active compounds read low 1.02 | locus YLR027C, strain aat2, active compounds read low 1.03 | locus YLR039C, strain RIC1, active compounds read low 1.01 | locus YLR058C, strain SHM2, active compounds read low 1.01 | locus YLR102C, strain apc9, active compounds read low 0.985 | locus YLR113W, strain HOG1, active compounds read low 1 | locus YLR221C, strain rsa3, active compounds read low 1.01 | locus YLR258W, strain gsy2, active compounds read low 1.02 | locus YLR262C, strain YPT6 (second series), active compounds read low 1.04 | locus YLR262C, strain YPT6, active compounds read low 1.06 | locus YLR268W, strain sec22, active compounds read low 0.957 | locus YLR320W, strain mms22, active compounds read low 1.02 | locus YLR330W, strain CHS5, active compounds read low 0.978 | locus YLR342W, strain FKS1 (second series), active compounds read low 1.01 | locus YLR342W, strain FKS1, active compounds read low 1.01 | locus YLR357W, strain rsc2, active compounds read low 1.05 | locus YLR370C, strain arc18, active compounds read low 1.03 | locus YLR371W, strain rom2, active compounds read low 0.972 | locus YLR384C, strain iki3, active compounds read low 1.03 | locus YLR418C, strain cdc73, active compounds read low 1.01 | locus YML016C, strain PPZ1, active compounds read low 0.991 | locus YML032C, strain rad52, active compounds read low 1.02 | locus YML120C, strain ndi1, active compounds read low 1.04 | locus YML124C, strain tub3, active compounds read low 0.987 | locus YMR058W, strain fet3, active compounds read low 1.02 | locus YMR078C, strain ctf18, active compounds read low 0.986 | locus YMR125W, strain sto1, active compounds read low 1.03 | locus YMR129W, active compounds read low 1.02 | locus YMR205C, strain PFK2, active compounds read low 1.02 | locus YMR223W, strain ubp8, active compounds read low 1 | locus YMR231W, strain pep5, active compounds read low 1.03 | locus YMR263W, strain SAP30, active compounds read low 1.01 | [7] 1.04 and 0.995 | locus YNL067W, strain RPL9B, active compounds read low 1.01 | locus YNL071W, strain lat1, active compounds read low 1.02 | locus YNL153C, strain GIM3, active compounds read low 1.01 | [8] 0.997 | locus YNL183C, strain NPR1, active compounds read low 0.959 | [9] 1.01 | locus YNL209W, strain ssb2, active compounds read low 1.02 | [10] 1.01 | locus YNL233W, strain BNI4, active compounds read low 0.988 | locus YNL248C, strain rpa49, active compounds read low 1.02 | locus YNL250W, strain rad50, active compounds read low 0.974 | locus YNL271C, strain bni1, active compounds read low 0.976 | locus YNL298W, strain CLA4, active compounds read low 0.969 | locus YNL307C, strain MCK1, active compounds read low 0.973 | locus YNL322C, strain KRE1 (second series), active compounds read low 1.03 | [11] 1 | locus YNR049C, strain mso1, active compounds read low 1.02 | locus YNR052C, strain pop2, active compounds read low 0.995 | locus YOL012C, strain htz1 0.814 | locus YOL147C, strain pex11, active compounds read low 0.993 | locus YOR001W, strain rrp6, active compounds read low 1.03 | locus YOR061W, strain CKA2, active compounds read low 1 | locus YOR069W, strain VPS5, active compounds read low 0.994 | locus YOR070C, strain gyp1, active compounds read low 1.02 | locus YOR080W, strain dia2, active compounds read low 1.03 | [12] 1.01 | locus YOR083W, strain WHI5, active compounds read low 1.01 | locus YOR106W, strain vam3, active compounds read low 1.04 | locus YOR136W, strain idh2, active compounds read low 0.972 | locus YOR144C, strain elg1, active compounds read low 0.984 | locus YOR184W, strain ser1, active compounds read low 0.985 | locus YOR265W, strain rbl2, active compounds read low 1.02 | locus YOR270C, strain vph1, active compounds read low 1.05 | locus YOR290C, strain snf2, active compounds read low 1.01 | locus YOR316C, strain cot1, active compounds read low 0.983 | locus YPL051W, strain arl3, active compounds read low 1.01 | locus YPL078C, strain atp4, active compounds read low 1.03 | locus YPL106C, strain sse1, active compounds read low 1.04 | locus YPL240C, strain hsp82, active compounds read low 1.02 | locus YPL256C, strain CLN2, active compounds read low 0.994 | locus YPR119W, strain clb2, active compounds read low 0.988 | locus YPR141C, strain kar3, active compounds read low 0.988 | locus YPR163C, strain tif3, active compounds read low 0.975 | locus YPR167C, strain met16, active compounds read low 0.986 | strain wtn01, active compounds read low 0.939
